We go through four compounds from PubChem BioAssay (EPA / NIEHS).

A short description of experiment [1]: ATG_PXRE_CIS: Attagene CIS-FACTORIAL HepG2 Assay for human Pregnane X Receptor Element (PXRE) (AID 2282957). The conditions noted are these: HepG2 Attagene CIS-FACTORIAL PXRE reporter, mRNA; actives raise or lower the signal. In short, it runs like this: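 HepG2 cells transiently transfected with cis-element-driven multiplexed reporter units; after 24 h chemical exposure, reporter mRNA measured by RT-PCR, 6-FAM labelling, HpaI digestion and capillary electrophoresis. Bidirectional fitting relative to DMSO.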

Experiment [2] in a line: ATG_Sox_CIS: Attagene CIS-FACTORIAL HepG2 Assay for human SRY-box transcription factor (SOX) (AID 2282960). The conditions noted are these: HepG2 Attagene cis-factorial SOX reporter, mRNA; actives raise or lower the signal. In short, it runs like this:
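Endogenous factor activity in human liver HepG2 cells carrying transfected cis-regulated reporter units. RNA taken 24 h post-dose, reverse-transcribed, PCR-amplified and sized by capillary electrophoresis. Gain or loss of signal fitted relative to DMSO.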

Experiment [3] in a line: ATG_SREBP_CIS: Attagene CIS-FACTORIAL HepG2 Assay for human Sterol Regulatory Element Binding (SREBP) (AID 2282962). Conditions: HepG2 Attagene cis-factorial SREBP reporter, mRNA; actives raise or lower the signal. A digest of the protocol: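 mRNA induction of transfected cis-promoter reporters in HepG2 cells, 24 h post-dose. Detection: RT-PCR with 6-FAM-labelled products, HpaI digest, capillary electrophoresis. DMSO served as negative control and baseline.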

Experiment [4] deals with Signal transducer and activator of transcription 3 (Homo sapiens) (UniProt P40763). The experiment can be described thus: ATG_STAT3_CIS: Attagene CIS-FACTORIAL HepG2 Assay for human Signal Transducer and Activator of Transcription 3 (STAT3) (AID 2282963). The conditions noted are these: HepG2, Attagene cis-factorial STAT3 reporter transcription; actives raise or lower the signal. In short, it runs like this: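 HepG2 cells transiently transfected with cis-element-driven multiple reporter transcription units; after 24 h chemical exposure, reporter mRNA measured by RT-PCR, 6-FAM primer-extension labelling, HpaI digestion and capillary electrophoresis. Bidirectional fitting versus DMSO baseline.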

The nature of experiment [5]: ATG_TA_CIS: Attagene CIS-FACTORIAL HepG2 Assay for human TA Basal Promoter (AID 2282964). The conditions noted are these: HepG2 Attagene CIS-factorial TA basal promoter reporter; actives raise or lower the signal. A digest of the protocol: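 Transient MRTU transfection of HepG2 preceded 24 h compound exposure. Reporter mRNA levels were then read by RT-PCR with capillary electrophoresis, and this background-control endpoint was fitted bidirectionally to DMSO.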

The nature of experiment [6]: ATG_TCF_b_cat_CIS: Attagene CIS-FACTORIAL HepG2 Assay for human T-Cell-Factor with beta-catenin (TCF/b-cat) (AID 2282965). The conditions noted are these: HepG2 TCF/beta-catenin cis-reporter transcription, actives raise or lower the signal. A digest of the protocol:
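HepG2 cells transiently transfected with multiple cis-promoter-regulated reporter transcription units, so endogenous transcription factor activity is measured. Reporter mRNA read 24 hours after dosing by RT-PCR, fluorescent labelling and capillary electrophoresis; bidirectional fitting against DMSO.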

Experiment [7] can be described thus: ATG_TAL_CIS: Attagene CIS-FACTORIAL HepG2 Assay for human TAL Basal Promoter (AID 2282966).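 Further: background control endpoint measuring basal TAL promoter reporter mRNA not a specific factor.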 Conditions: HepG2 Attagene cis-factorial TAL promoter reporter; actives raise or lower the signal. In short, it runs like this:
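HepG2 cells transiently transfected with multiplexed cis-promoter reporter units, dosed 24 h. Reporter mRNA quantified by RT-PCR, 6-FAM labelling, HpaI digestion and capillary electrophoresis; TAL basal promoter serves as background control, fitted bidirectionally versus DMSO.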

A short description of experiment [8]: ATG_TGFb_CIS: Attagene CIS-FACTORIAL HepG2 Assay for human Transforming Growth Factor (TGF) (AID 2282967). Conditions: HepG2 Attagene CIS TGFb reporter, mRNA transcription; actives raise or lower the signal. In short, it runs like this: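 After a 24-hour incubation with compound, transfected HepG2 cells were lysed for RNA; reporter cDNA was amplified, fluorescently end-labeled and separated by CE. DMSO served as baseline for bidirectional fits.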

Experiment [9] can be described thus: ATG_VDRE_CIS: Attagene CIS-FACTORIAL HepG2 Assay for human Vitamin D Receptor Element (VDRE) (AID 2282968). Conditions: HepG2 VDRE cis-reporter transcription, actives raise or lower the signal. In short, it runs like this:
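HepG2 cells transiently transfected with cis-element reporter units, dosed 24 h; reporter mRNA measured by RT-PCR, 6-FAM labeling, HpaI digestion and capillary electrophoresis. Activity fitted bidirectionally against DMSO baseline.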

The target of experiment [10] is X-box-binding protein 1 (Homo sapiens) (UniProt P17861). Kind of experiment: ATG_Xbp1_CIS: Attagene CIS-FACTORIAL HepG2 Assay for human X-box Binding Protein 1 (XBP1) (AID 2282972). Conditions: HepG2 XBP1 cis-element reporter, Attagene multiplex; actives raise or lower the signal. A digest of the protocol: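 Fluorescence-labelled cDNA fragments from reporter transcripts, separated by capillary electrophoresis, give the signal. Source: HepG2 cells transfected with promoter-driven reporter units, harvested 24 h post-dose. DMSO served as reference for bidirectional curve fitting.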

Experiment [11] is described as follows: ATG_GAL4_TRANS: Attagene TRANS-FACTORIAL HepG2 Assay for GAL4 (Internal Marker) (AID 2282976; active means hit-call score of the fitted dose curve at least 0.9, where 1 is the maximum). Conditions: HepG2 Attagene TRANS GAL4 internal marker reporter. In short, it runs like this: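 Background-control readout: GAL4-UAS reporter transcript in transiently transfected HepG2 cells after 24 h compound exposure. Measured by RT-PCR, 6-FAM primer extension, HpaI digest and capillary electrophoresis; gain-of-signal fit versus DMSO.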

Experiment [12] concerns the target Estrogen-related receptor gamma (Homo sapiens) (UniProt P62508). Kind of experiment: ATG_ERRg_TRANS: Attagene TRANS-FACTORIAL HepG2 Assay for human Estrogen-Related Receptor gamma (ERRg) (AID 2282977; active means hit-call score of the fitted dose curve at least 0.9, where 1 is the maximum;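 further: hits increase reporter signal over DMSO so potencies reflect activators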). The conditions noted are these: HepG2 Attagene TRANS reporter, ERRg transactivation. A digest of the protocol:
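Transient HepG2 transfectants, 24 h compound exposure, GAL4-UAS reporter mRNA by RT-PCR/6-FAM labelling/capillary electrophoresis; positive direction vs DMSO.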

Experiment [13] has as its target Glucocorticoid receptor (Homo sapiens) (UniProt P04150). Kind of experiment: ATG_GR_TRANS: Attagene TRANS-FACTORIAL HepG2 Assay for human Glucocorticoid Receptor (GR) (AID 2282978; active means hit-call score of the fitted dose curve at least 0.9, where 1 is the maximum;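 further: activators score as hits since higher reporter transcript over DMSO is fitted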). The conditions noted are these: HepG2 Attagene TRANS GR reporter, mRNA transcription. A digest of the protocol:
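Fluorescent capillary-electrophoresis quantitation of reporter mRNA is the readout, taken 24 h after dosing human HepG2 cells carrying transiently transfected GAL4-UAS reporter units activated by chimeric NR-GAL4 fusions; activity scored as induction over DMSO.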

Experiment [14] in a line: ATG_RORE_CIS: Attagene CIS-FACTORIAL HepG2 Assay for human RAR-related Orphan Receptor Element (RORE) (AID 2282959). The conditions noted are these: HepG2 Attagene cis-factorial RORE reporter, mRNA; actives raise or lower the signal. A digest of the protocol:
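Transient MRTU transfection of human HepG2 liver cells (FuGene 6); 24 h compound exposure; TriZol RNA, oligo(dT) RT, PCR, FAM labeling, HpaI cut, CE fragment analysis. DMSO = negative control/baseline.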

In experiment [15] the target is Transcription factor Sp1 (Homo sapiens) (UniProt P08047). The experiment can be described thus: ATG_Sp1_CIS: Attagene CIS-FACTORIAL HepG2 Assay for human Specificity Protein 1 (Sp1) (AID 2282961). The conditions noted are these: HepG2 Sp1 cis-reporter transcription, actives raise or lower the signal. In short, it runs like this:
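Transient MRTU-transfected HepG2, 24 h compound exposure. Total RNA → oligo(dT) RT → PCR of reporter → 6-FAM primer extension → HpaI digest → CE. Endpoint fitted both directions vs DMSO.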

Experiment [16] can be described thus: ATG_M_19_TRANS: Attagene TRANS-FACTORIAL HepG2 Assay for M19 Transcription Factor (Internal Marker) (AID 2282974; active means hit-call score of the fitted dose curve at least 0.9, where 1 is the maximum). Conditions: HepG2 Attagene TRANS-FACTORIAL M19 internal marker reporter. A digest of the protocol:
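Fluorescence of 6-FAM-labelled reporter cDNA fragments, separated by capillary electrophoresis, served as the readout. These derived from HepG2 cells carrying transfected GAL4-UAS reporter units after 24 h dosing, with DMSO as negative control.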

The target in experiment [17] is Nuclear receptor subfamily 1 group I member 3 (Homo sapiens) (UniProt Q14994). The experiment can be described thus: ATG_CAR_TRANS: Attagene TRANS-FACTORIAL HepG2 Assay for human Constitutive Androstane Receptor (CAR) (AID 2282969; active means hit-call score of the fitted dose curve at least 0.9, where 1 is the maximum;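 further: activators raise reporter mRNA above DMSO so AC50 marks induction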). Conditions: HepG2 Attagene TRANS-FACTORIAL CAR reporter. In short, it runs like this:
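HepG2 cells transiently transfected with multiplexed GAL4-UAS reporter units expressing chimeric NR-Gal4 proteins; compound exposure 24 h. Reporter mRNA measured by RT-PCR, 6-FAM labelling, HpaI digestion and capillary electrophoresis; gain-of-signal fitted against DMSO baseline.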

Experiment [18] has as its target Steroid hormone receptor ERR1 (Homo sapiens) (UniProt P11474). Kind of experiment: ATG_ERRa_TRANS: Attagene TRANS-FACTORIAL HepG2 Assay for human Estrogen-Related Receptor alpha (ERRa) (AID 2282971; active means hit-call score of the fitted dose curve at least 0.9, where 1 is the maximum). Conditions: HepG2 Attagene TRANS reporter, ERRa transactivation. In short, it runs like this:
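HepG2 cells transiently transfected with GAL4-UAS reporter units and chimeric NR-Gal4 constructs; after 24 hour compound incubation, reporter mRNA quantified by RT-PCR, fluorescent labelling and capillary electrophoresis, gain of signal versus DMSO.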

Several values for one entry are separate records, joined by “and”; a condition that tells them apart may be missing. Identical values can stand only once. Inconclusive results are not listed. Where a structure was tested more than once in an assay, its records may differ in their call. Activity calls are given as the source filed them. How the source made its calls, unless noted: active means hit-call score of the fitted dose curve at least 0.9, where 1 is the maximum; inactive means score below 0.9.

Chain of Signal transducer and activator of transcription 3 (Homo sapiens) (P40763 whole entry, looked up): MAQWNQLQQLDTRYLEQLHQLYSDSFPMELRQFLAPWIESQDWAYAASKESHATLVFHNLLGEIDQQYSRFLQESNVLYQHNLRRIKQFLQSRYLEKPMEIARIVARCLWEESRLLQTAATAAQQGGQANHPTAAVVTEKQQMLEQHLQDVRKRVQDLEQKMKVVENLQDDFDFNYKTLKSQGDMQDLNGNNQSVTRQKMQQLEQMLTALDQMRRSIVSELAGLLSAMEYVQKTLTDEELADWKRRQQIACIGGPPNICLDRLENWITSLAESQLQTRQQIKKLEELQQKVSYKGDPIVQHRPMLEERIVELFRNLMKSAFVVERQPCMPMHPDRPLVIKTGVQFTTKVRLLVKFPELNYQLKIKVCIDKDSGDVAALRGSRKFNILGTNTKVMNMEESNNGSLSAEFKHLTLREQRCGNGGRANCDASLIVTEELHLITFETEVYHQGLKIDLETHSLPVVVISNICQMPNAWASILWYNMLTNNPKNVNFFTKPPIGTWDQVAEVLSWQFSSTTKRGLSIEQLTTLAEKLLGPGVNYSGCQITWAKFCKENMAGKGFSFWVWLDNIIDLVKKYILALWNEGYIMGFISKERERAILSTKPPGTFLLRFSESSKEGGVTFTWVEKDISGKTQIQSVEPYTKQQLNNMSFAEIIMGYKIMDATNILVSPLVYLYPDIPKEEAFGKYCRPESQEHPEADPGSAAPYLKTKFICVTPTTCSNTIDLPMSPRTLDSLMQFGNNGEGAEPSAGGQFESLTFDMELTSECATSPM
Chain of X-box-binding protein 1 (Homo sapiens) (P17861 whole entry, looked up, the tested form may be a part): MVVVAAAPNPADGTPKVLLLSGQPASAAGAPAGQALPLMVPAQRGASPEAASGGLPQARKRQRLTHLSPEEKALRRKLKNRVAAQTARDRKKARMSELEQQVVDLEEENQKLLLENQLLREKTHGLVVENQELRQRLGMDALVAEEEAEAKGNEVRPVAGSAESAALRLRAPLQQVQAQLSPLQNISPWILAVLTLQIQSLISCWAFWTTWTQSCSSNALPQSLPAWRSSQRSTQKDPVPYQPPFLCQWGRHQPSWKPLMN
Chain of Transcription factor Sp1 (Homo sapiens) (P08047 whole entry, looked up): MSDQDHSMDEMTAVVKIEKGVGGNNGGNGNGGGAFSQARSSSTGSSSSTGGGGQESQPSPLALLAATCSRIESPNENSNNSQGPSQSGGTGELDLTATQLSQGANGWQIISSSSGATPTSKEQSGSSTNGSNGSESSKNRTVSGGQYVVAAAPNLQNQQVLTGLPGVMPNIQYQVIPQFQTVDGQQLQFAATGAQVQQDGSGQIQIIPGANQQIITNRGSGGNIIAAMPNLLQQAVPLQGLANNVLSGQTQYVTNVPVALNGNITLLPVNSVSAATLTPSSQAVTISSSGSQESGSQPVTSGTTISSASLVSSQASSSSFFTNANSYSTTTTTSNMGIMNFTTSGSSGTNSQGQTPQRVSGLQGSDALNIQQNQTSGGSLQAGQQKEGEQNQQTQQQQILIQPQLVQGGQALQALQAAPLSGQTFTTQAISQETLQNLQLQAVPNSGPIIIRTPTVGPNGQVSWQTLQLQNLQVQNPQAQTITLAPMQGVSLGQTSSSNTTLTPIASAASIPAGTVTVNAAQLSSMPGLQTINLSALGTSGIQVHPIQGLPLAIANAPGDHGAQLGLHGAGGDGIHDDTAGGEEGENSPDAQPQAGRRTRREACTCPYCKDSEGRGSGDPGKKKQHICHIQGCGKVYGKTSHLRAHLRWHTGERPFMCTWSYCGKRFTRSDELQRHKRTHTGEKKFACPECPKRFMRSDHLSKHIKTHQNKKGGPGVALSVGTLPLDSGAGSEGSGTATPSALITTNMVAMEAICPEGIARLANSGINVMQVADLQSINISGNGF
Chain of Glucocorticoid receptor (Homo sapiens) (P04150 whole entry, looked up, the tested form may be a part): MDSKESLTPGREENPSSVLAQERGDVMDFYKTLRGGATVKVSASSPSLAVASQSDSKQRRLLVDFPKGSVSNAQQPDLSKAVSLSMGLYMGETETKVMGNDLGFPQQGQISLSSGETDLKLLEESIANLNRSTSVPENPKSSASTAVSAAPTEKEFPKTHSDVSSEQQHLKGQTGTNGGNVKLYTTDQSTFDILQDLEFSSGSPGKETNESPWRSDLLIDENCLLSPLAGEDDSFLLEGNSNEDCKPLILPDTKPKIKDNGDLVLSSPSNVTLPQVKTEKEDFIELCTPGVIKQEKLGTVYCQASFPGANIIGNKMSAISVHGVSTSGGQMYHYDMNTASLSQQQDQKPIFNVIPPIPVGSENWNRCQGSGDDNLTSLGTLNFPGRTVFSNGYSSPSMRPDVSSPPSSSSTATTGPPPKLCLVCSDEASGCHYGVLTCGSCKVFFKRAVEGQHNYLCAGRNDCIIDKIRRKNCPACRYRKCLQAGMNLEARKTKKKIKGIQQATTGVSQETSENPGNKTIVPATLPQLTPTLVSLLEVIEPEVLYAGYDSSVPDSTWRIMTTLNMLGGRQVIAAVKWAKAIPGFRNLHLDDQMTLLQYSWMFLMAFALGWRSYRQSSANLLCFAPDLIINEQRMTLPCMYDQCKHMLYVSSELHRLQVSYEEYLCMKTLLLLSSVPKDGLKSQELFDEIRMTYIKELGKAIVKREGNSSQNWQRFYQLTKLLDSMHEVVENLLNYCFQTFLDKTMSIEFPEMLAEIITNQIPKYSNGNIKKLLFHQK
Chain of Nuclear receptor subfamily 1 group I member 3 (Homo sapiens) (Q14994 whole entry, looked up, the tested form may be a part): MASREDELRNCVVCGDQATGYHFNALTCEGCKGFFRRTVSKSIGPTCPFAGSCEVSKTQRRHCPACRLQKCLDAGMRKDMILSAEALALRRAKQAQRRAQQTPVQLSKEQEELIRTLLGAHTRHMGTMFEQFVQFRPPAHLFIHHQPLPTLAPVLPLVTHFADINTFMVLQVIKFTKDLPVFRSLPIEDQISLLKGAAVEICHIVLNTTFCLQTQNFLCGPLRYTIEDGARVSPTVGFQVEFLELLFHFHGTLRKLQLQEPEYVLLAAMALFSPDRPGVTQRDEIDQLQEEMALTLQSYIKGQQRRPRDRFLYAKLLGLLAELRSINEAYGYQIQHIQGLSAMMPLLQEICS
Chain of Estrogen-related receptor gamma (Homo sapiens) (P62508 whole entry, looked up, the tested form may be a part): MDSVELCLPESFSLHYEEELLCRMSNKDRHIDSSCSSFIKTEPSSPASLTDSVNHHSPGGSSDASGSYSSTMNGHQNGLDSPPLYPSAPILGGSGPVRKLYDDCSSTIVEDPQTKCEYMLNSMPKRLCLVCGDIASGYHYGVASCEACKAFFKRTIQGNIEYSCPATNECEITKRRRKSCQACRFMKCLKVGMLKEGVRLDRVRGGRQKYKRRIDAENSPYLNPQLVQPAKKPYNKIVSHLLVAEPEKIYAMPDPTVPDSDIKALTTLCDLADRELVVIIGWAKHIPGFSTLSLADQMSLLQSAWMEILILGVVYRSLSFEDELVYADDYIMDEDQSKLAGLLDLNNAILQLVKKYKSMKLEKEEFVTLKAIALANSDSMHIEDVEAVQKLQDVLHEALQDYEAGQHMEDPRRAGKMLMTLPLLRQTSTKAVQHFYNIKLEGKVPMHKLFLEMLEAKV
Chain of Steroid hormone receptor ERR1 (Homo sapiens) (P11474 whole entry, looked up, the tested form may be a part): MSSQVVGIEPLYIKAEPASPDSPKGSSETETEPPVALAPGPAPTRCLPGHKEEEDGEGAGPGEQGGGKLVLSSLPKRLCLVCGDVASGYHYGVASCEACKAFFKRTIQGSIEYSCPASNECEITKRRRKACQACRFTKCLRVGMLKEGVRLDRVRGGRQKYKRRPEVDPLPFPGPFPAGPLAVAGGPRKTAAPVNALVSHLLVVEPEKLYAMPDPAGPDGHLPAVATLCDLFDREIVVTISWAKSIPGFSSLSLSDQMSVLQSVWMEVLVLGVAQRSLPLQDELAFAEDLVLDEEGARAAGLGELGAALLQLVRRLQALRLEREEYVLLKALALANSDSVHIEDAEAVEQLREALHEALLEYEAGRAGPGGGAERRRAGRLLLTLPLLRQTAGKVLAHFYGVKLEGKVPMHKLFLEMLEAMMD

For the compound `CN(C)c1ccc(C(=C2C=CC(=[N+](C)C)C=C2)c2ccccc2)cc1`, the call in experiment [1], in experiment [2], in [3], in experiment [4], in experiment [5] and in [7] was inactive. Further, the compound was called inactive in experiment [8], in experiment [10], in [11], in experiment [12] and in experiment [13]. Also, the AC50 in experiment [2] is 1.36 µM (active); in [3], 9.9 µM (active); in experiment [5], 0.752 µM (active); in [6] it was 2.07 µM (active) and 2.43 µM (active); in [8], 1.85 µM (active); in experiment [9], 1.82 µM (active) and 1.3 µM (active). Further, the AC50 in experiment [10] was 1.94 µM (active).
With `O=C(CCCN1CCC(O)(c2ccc(Cl)cc2)CC1)c1ccc(F)cc1`, the AC50 in experiment [14] was 52.4 µM (active); in experiment [15], 33.4 µM (active); in experiment [3], 5.07 µM (active); in [4], 59.5 µM (active); in experiment [5] it was 33.4 µM (active); in experiment [7], 53.8 µM (active). In addition, in experiment [10], the AC50 is 50.3 µM (active). The compound was called inactive in experiment [2], in experiment [6], in experiment [8] and in experiment [16].
Regarding `O=S(=O)(O)c1ccc2cc(O)ccc2c1`, the call in experiment [1], in [2], in experiment [15], in experiment [5], in [6] and in experiment [7] was inactive. The outcome in [8], in experiment [9], in experiment [17], in [10] and in [16] was inactive.
Regarding `Cc1cc(C(=C2C=CC(=Nc3ccc(S(=O)(=O)O)cc3)C=C2)c2ccc(Nc3ccc(S(=O)(=O)O)cc3)cc2)cc(S(=O)(=O)O)c1N`, the call in [1], in [14], in experiment [2], in [15], in experiment [5] and in [6] was inactive. For the same compound, the call in experiment [7], in [8], in experiment [9], in experiment [17], in experiment [18] and in [10] was inactive. Also, in experiment [13], the outcome was inactive.

As usually defined, the AC50 is the concentration at which the activity in the assay is half-maximal.
